Among the test systems are BLK; BMPR1A; BMPR1B; BMPR2; BMX; BRAF; BRSK1; BRSK2; BTK.
What all share (details): concentration: 1 μM, replicates: in singlicate; n = 1
The next assay deals with T1, BRK.
T1 construct: gene PTK6

The structures appear in SMILES notation.
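Further: KINOMEscan kinase panel screen.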

With `COCCNC(=O)c1ccc(-c2cc(C(=O)NC3CC3)cc(F)c2C)cc1` [GW868318], the “%Inh” value stood at 0% with BLK; 19% with BMPR1A; 19% in the assay on BMPR1B; 46% in the assay with BMPR2; 7% in the assay with BMX; 10% in the assay on BRAF. For the same molecule, the “%Inh” value in the assay with BRK came to 0%; in the assay with BRSK1 it was 0%; in the assay with BRSK2 it was 18%; in the assay on BTK, 0%.
Regarding `COc1ccc(Nc2ncc(C#N)c(Nc3ccccc3C(N)=O)n2)cc1N1CCN(C)CC1.Cl` [GSK1558669], the “%Inh” value in the assay with BLK is on record as 99.8%; in the assay on BMPR1A, 0%; in the assay with BMPR1B, 80%; in the assay on BMPR2 it was 92%; in the assay with BMX, 75%; with BRAF it was 98.6%. The “%Inh” value with BRK is on record as 99.7%; in the assay on BRSK1, 90.9%; with BRSK2, 88%; in the assay with BTK, 97.2%.
Take `NS(=O)(=O)CCc1cccc(Nc2nccc(-c3c(-c4cccc(NC(=O)c5c(F)cccc5F)c4)nn4ccccc34)n2)c1` [GSK336735]: the “%Inh” value with BLK was 99.7%; in the assay with BMPR1A, 0%; with BMPR1B, 0%; in the assay on BMPR2, 0%; in the assay with BMX it was 94.6%; in the assay on BRAF, 89%. Moreover, the “%Inh” value is on record as 96% with BRK, 8% in the assay on BRSK1, 20% in the assay on BRSK2 and 94.6% with BTK.
Turning to `CN(C1=C(c2ccccc2)C(=O)NC1=O)c1ccccc1` [SB-334860], the “%Inh” value in the assay on BLK turned out to be 0%; with BMPR1A, 0%; in the assay with BMPR1B it was 0%; in the assay with BMPR2 it was 0%; in the assay with BMX, 13%; in the assay with BRAF, 0%. The “%Inh” value in the assay on BRK was found to be 2%; in the assay on BRSK1, 0%; in the assay with BRSK2, 0%; in the assay with BTK it was 0%.
Take `COc1ccc(S(=O)(=O)NC2CCN(c3cc(C)nc(Nc4cccc(C#N)c4)n3)CC2)cc1.O=C(O)C(F)(F)F` [GSK1653539]: the “%Inh” value with BLK came to 25%; in the assay with BMPR1A it was 0%; in the assay with BMPR1B, 0%; with BMPR2, 0%; in the assay with BMX it was 3%; with BRAF, 0%. For the same molecule, the “%Inh” value in the assay with BRK, in the assay with BRSK1, with BRSK2 and in the assay on BTK was 0% in each case.
For `COC(=O)Nc1nc2cc(Oc3ccc(NC(=O)Nc4cc(F)ccc4F)cc3)ccc2[nH]1.Cl` [GW701424], the “%Inh” value in the assay with BLK was found to be 25%; with BMPR1A, 0%; in the assay with BMPR1B it was 0%; in the assay on BMPR2, 24%; in the assay with BMX it was 9%; with BRAF, 53%. Besides, the “%Inh” value turned out to be 0% with BRK, 0% in the assay with BRSK1, 0% in the assay with BRSK2 and 6% with BTK.
On to `[2H]C([2H])(c1cccc(C(F)(F)F)c1C)n1ccn2c(=O)nc(N3CCOCC3)cc12` [GSK2336394], for which the “%Inh” value with BLK stood at 25%; in the assay with BMPR1A, 1%; in the assay on BMPR1B it was 0%; in the assay on BMPR2 it was 0%; in the assay with BMX, 9%; in the assay with BRAF it was 44%. Further, the “%Inh” value with BRK amounted to 18%; with BRSK1, 7%; in the assay with BRSK2, 0%; in the assay with BTK, 0%.
`CN(C(=O)c1ccc(-c2cc(-c3c[nH]nc3-c3ccccn3)ccn2)cc1)C1CCOCC1` [GW810083]: the “%Inh” value in the assay with BLK is listed as 22%; in the assay on BMPR1A it was 0%; with BMPR1B, 0%; with BMPR2, 24%; in the assay on BMX, 0%; in the assay on BRAF, 0%. For the same molecule, the “%Inh” value with BRK is given as 4%; in the assay with BRSK1, 3%; with BRSK2 it was 8%; in the assay with BTK, 16%.
Consider `COc1cc2c(cc1OCCN1CCN(C)CC1)ncc1c3ccc(C#N)cc3[nH]c21`, for which the “%Inh” value in the assay on BLK was 4%; with BMPR1A, 0%; in the assay on BMPR1B it was 0%; in the assay with BMPR2, 0%; in the assay on BMX it was 0%; in the assay with BRAF, 0%. For the same molecule, the “%Inh” value is recorded as 23% in the assay on BRK, 4% with BRSK1, 0% in the assay on BRSK2 and 0% in the assay on BTK.
Turning to `O=c1cc(N2CCOCC2)nc2n(Cc3cccc(C(F)(F)F)c3)ccn12` [GSK2297543], the “%Inh” value with BLK was 16%; in the assay on BMPR1A, 0%; in the assay on BMPR1B it was 0%; in the assay on BMPR2, 0%; in the assay with BMX, 20%; in the assay with BRAF it was 0%. Moreover, the “%Inh” value with BRK was determined as 2%; in the assay with BRSK1, 0%; with BRSK2, 7%; in the assay with BTK, 0%.
Regarding `CNc1ncnc2[nH]ncc12` [SKF-18355], the “%Inh” value came to 0% in the assay on BLK; 6% in the assay with BMPR1A; 0% in the assay with BMPR1B; 35% in the assay on BMPR2; 0% in the assay with BMX; 11% in the assay with BRAF. The “%Inh” value in the assay with BRK, with BRSK1, with BRSK2 and in the assay with BTK was 0% throughout.
As for `COc1cc2c(cc1OC[C@@H](O)CO)ncc1c3ccc(C#N)cc3[nH]c21`, the “%Inh” value turned out to be 24% with BLK; 5% in the assay with BMPR1A; 0% in the assay with BMPR1B; 0% with BMPR2; 0% with BMX; 0% with BRAF. Besides, the “%Inh” value with BRK, with BRSK1, in the assay on BRSK2 and in the assay with BTK was 0% each time.
As for `CN1c2ccc(NCc3ccc(F)cc3)cc2-c2c(cnn2C)S1(=O)=O`, the “%Inh” value in the assay with BLK stood at 0%; with BMPR1A, 0%; in the assay with BMPR1B, 1%; in the assay on BMPR2 it was 0%; with BMX it was 0%; with BRAF, 17%. Further, the “%Inh” value with BRK, in the assay with BRSK1, with BRSK2 and in the assay with BTK was 0% in each case.
For the molecule `O=C(NCCNc1ccnc(Nc2ccc(F)cc2)n1)c1cc2ccccc2s1` [GSK1379874], the “%Inh” value in the assay with BLK turned out to be 23%; in the assay on BMPR1A, 0%; in the assay with BMPR1B, 0%; in the assay on BMPR2, 15%; in the assay with BMX it was 1%; in the assay with BRAF, 0%. The “%Inh” value came out at 29% in the assay on BRK, 0% with BRSK1, 0% in the assay on BRSK2 and 0% in the assay with BTK.
Turning to `COc1cc(Nc2nccc(N3CCC(NC(=O)c4cccc(NC(C)=O)c4)C3)n2)cc(OC)c1OC` (stereo not drawn) [GSK1379754], the “%Inh” value with BLK came out at 34%; in the assay on BMPR1A it was 0%; in the assay on BMPR1B it was 0%; with BMPR2, 0%; in the assay with BMX, 18%; with BRAF it was 3%. Further, the “%Inh” value is reported as 19% with BRK, 26% in the assay on BRSK1, 0% with BRSK2 and 0% in the assay with BTK.

The record behind these values is paper PMC5540273 (PLoS ONE, 2017).
